The results in this text go back to PubChem BioAssay.

The nature of test [1]: antimalarial activity against Dd2 strain (AID 2302;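 active = growth inhibition above 50% at the single 2 µM test dose, taken to imply half-maximal potency below 2 µM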;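 also: 0% = DMSO untreated growth and 100% = chloroquine plus artemisinin killed control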). Particulars: P. falciparum Dd2 in RBCs, LDH growth readout, 72 h; at 2 µM; stronger effect = higher value.
Test [2] can be described thus: human hepatoma cell viability loss – ATP luminescence, cytotoxicity control for P. falciparum antimalarial project, primary screen (AID 2303;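 active = inhibition above 50%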;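 also: 0% = DMSO wells and 100% = digitonin-killed cells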). Particulars: HepG2 viability, 24-48 h, at 10 µM, stronger effect = higher value.
Test [3] has as its target L-lactate dehydrogenase (Plasmodium falciparum (isolate CDC / Honduras)) (UniProt Q27743). Put plainly: PfLDH activity inhibition – cell lysate, 3D7 strain, counter-screen for P. falciparum growth inhibition project (AID 2304).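 Also: 0% = vehicle and 100% = reference inhibitor.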 Particulars: P. falciparum 3D7 crude extract, LDH APAD/NBT absorbance; at 2 µM; stronger effect = higher value. For orientation: A counterscreen serves to expose hits that act by an unwanted route or on another target.

Test [4] in a line: inhibition of 3D7 malaria parasite growth – strain 3D7 (AID 2306).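 Also: 0% = DMSO wells and 100% = chloroquine plus artemisinin control wells.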 Particulars: P. falciparum 3D7 erythrocytic growth, LDH absorbance, 72 h; at 2 µM; stronger effect = higher value.
The target of test [5] is Calcium-dependent protein kinase 1 (Plasmodium falciparum (isolate 3D7)) (UniProt P62344). Put plainly: PfCDPK1 kinase inhibitors, biochemical, TCAMS library (AID 1159585; cut-off not given, nearly all actives have IC50 up to about 0.98 µM;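 also: inhibitors leave more ATP so luminescence rises with inhibition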). Particulars: recombinant PfCDPK1, Kinase-Glo ATP depletion luminescence. A general note: In Kinase-Glo more light means more ATP remaining.
The target in test [6] is Plasmodium falciparum protein kinase 6 (PK6, PF3D7_1337100) (UniProt Q8IDW1). Description: PfPK6 kinase inhibitors, biochemical, TCAMS library (AID 1159586). Particulars: recombinant PfPK6, Kinase-Glo ATP depletion luminescence.
The target of test [7] is Protein kinase 7 (PK7), Plasmodium falciparum 3D7 (PF3D7_0213400) (UniProt Q7YTF7). Put plainly: inhibition of Plasmodium PK7 catalytic activity – biochemical, TCAMS antimalarial set, Kinase-Glo luminescence (AID 1159587). Particulars: recombinant PfPK7, Kinase-Glo ATP depletion luminescence.
Test [8] deals with Calcium-dependent protein kinase 4 (Plasmodium falciparum (isolate 3D7)) (UniProt Q8IBS5). Put plainly: PfCDPK4 kinase inhibitors, biochemical, TCAMS library (AID 1159588; cut-off not given, nearly all actives have IC50 up to about 0.91 µM). Particulars: recombinant PfCDPK4, Kinase-Glo ATP depletion luminescence.

Structures are written as SMILES. A number with no mark means an inactive call. For some of these results: Measured potencies and affinities stand elsewhere. The source made the active and inactive calls. Unless noted, no rule for the calls is given here.

Chain of Calcium-dependent protein kinase 4 (Plasmodium falciparum (isolate 3D7)) (Q8IBS5 whole entry, looked up): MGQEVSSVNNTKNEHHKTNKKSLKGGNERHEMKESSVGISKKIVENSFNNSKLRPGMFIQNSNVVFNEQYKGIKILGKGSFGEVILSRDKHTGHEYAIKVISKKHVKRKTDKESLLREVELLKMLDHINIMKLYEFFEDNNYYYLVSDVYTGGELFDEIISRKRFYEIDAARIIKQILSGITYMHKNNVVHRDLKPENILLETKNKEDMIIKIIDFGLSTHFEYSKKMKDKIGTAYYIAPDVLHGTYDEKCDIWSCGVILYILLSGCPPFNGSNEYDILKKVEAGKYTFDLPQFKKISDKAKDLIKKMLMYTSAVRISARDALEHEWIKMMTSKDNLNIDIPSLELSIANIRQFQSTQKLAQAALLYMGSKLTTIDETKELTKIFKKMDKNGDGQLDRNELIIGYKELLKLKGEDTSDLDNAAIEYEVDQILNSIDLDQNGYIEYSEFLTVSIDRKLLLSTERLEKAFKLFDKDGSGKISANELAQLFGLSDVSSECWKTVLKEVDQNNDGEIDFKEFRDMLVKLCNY
Chain of Calcium-dependent protein kinase 1 (Plasmodium falciparum (isolate 3D7)) (P62344 whole entry, looked up): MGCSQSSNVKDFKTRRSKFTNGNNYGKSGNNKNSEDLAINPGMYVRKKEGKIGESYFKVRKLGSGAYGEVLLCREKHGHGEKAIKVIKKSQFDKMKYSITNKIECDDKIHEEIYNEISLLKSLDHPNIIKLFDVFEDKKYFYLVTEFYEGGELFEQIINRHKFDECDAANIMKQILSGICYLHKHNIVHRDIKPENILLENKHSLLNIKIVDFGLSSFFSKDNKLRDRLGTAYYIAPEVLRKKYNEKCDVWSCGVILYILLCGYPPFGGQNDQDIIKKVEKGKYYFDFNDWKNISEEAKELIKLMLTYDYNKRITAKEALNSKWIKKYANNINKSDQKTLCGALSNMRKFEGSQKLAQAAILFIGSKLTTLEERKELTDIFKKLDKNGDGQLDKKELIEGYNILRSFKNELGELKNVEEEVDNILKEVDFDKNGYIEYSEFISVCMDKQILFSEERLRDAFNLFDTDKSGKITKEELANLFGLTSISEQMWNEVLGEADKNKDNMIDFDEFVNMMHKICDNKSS
Chain of L-lactate dehydrogenase (Plasmodium falciparum (isolate CDC / Honduras)) (Q27743 whole entry, looked up): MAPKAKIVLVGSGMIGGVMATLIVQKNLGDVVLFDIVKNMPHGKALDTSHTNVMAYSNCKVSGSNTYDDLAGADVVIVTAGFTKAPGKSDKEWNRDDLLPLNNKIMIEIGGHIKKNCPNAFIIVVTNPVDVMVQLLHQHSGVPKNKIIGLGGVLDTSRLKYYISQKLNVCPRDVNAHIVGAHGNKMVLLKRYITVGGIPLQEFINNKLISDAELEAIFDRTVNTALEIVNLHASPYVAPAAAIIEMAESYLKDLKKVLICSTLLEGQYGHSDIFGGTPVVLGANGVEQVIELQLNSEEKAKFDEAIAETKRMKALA
Chain of Plasmodium falciparum protein kinase 6 (PK6, PF3D7_1337100) (Q8IDW1 1-305): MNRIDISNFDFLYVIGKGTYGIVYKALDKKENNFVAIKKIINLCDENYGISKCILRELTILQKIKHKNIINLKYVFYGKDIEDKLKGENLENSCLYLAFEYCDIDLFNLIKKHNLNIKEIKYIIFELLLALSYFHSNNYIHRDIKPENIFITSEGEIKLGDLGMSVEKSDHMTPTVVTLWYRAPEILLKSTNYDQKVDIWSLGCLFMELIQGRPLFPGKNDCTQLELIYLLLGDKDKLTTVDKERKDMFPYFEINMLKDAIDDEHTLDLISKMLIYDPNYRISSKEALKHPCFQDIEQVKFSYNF
Chain of Protein kinase 7 (PK7), Plasmodium falciparum 3D7 (PF3D7_0213400) (Q7YTF7 1-343): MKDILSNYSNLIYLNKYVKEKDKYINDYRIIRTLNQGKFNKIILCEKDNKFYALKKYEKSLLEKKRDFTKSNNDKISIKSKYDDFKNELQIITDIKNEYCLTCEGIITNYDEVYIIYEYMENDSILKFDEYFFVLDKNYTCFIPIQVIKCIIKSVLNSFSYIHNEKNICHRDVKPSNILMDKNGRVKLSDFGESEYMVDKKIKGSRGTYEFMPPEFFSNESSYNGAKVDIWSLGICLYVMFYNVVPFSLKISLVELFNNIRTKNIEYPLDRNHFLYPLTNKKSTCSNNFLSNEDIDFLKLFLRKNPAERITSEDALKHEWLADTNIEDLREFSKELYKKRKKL

What is called inhibition is the relative decrease from the control value, in per cent. For the compound `O=C(Nc1cccc(CN2CCCN(Cc3ccccc3)CC2)c1)c1cc2ccccc2s1`, the growth inhibition was 28% in test [1] and 87% (active) in test [4]. Besides, the inhibition in test [2] is 41%; in test [3], 1%. For the same compound, the outcome in test [5], in test [6], in test [7] and in test [8] was inactive.
For the compound `CC(NC(=O)c1ccc(O)c(-c2ccc(Cl)c(Cl)c2)c1)C(=O)NC1CCCCC1` (stereo not given), the growth inhibition in test [1] was 82% (active); in test [4], 96% (active). Moreover, the inhibition was -5% in test [2] and -2% in test [3]. In addition, the result in test [5], in test [6], in test [7] and in test [8] was inactive.
Regarding `CCCCCCCCCN(CCC)C(=O)[C@@H]1OC(C(=O)OC(c2ccccc2)c2ccccc2)=C[C@H](NC(=O)OC(C)(C)C)[C@H]1NC(C)=O`, the growth inhibition in test [1] is 49%; in test [4], 91% (active). The inhibition in test [2] is 0%; in test [3], -1%. Further, the outcome in test [5], in test [6], in test [7] and in test [8] was inactive.
For the compound `OC1(c2ccc(Br)cc2)CCN(C2CCN(Cc3ccccc3)CC2)CC1`, the growth inhibition was 18% in test [1] and 100% (active) in test [4]. The inhibition in test [2] and in test [3] was 8% each time. Besides, the outcome in test [5], in test [6], in test [7] and in test [8] was inactive.
As for `CCc1c(C)c(C#N)c2nc3ccccc3n2c1NCc1ccco1`, the growth inhibition was 90% (active) in test [1] and 99% (active) in test [4]. The inhibition in test [2] is -3%; in test [3] it was 6%. For the same compound, the result in test [5], in test [6], in test [7] and in test [8] was inactive.
With `CCOC(=O)c1ccc(NC(=O)Nc2ccc(-c3cccc(-c4nc5ccc(F)cc5[nH]4)c3)cc2)cc1`, the growth inhibition in test [1] is 100% (active); in test [4], 102% (active). In addition, the inhibition in test [2] was 98% (active); in test [3] it was 2%. For the same compound, the result in test [5], in test [6], in test [7] and in test [8] was inactive.
For the compound `O=C(NCCc1ccccc1)N(Cc1cccc(-c2ccc(CNCCc3ccccc3)cc2)c1)C1CCN(Cc2ccccc2)CC1`, the growth inhibition in test [1] is 91% (active); in test [4], 90% (active). Besides, the inhibition in test [2] is 94% (active); in test [3] it was -5%. Further, the outcome in test [5], in test [6], in test [7] and in test [8] was inactive.
Turning to `Cc1ccc(Nc2cc(C)nn2-c2nc(C)cc(=O)[nH]2)cc1`, the growth inhibition was 95% (active) in test [1] and 97% (active) in test [4]. The inhibition in test [2] was 54% (active); in test [3] it was -3%. The result in test [5], in test [6], in test [7] and in test [8] was inactive.
In the case of `O=C(Nc1ccc(N2CCC(Nc3ccccn3)CC2)cc1)c1cnc(Cl)c(Cl)c1`, the results for the growth inhibition in test [1] and in test [4] were 1% and 83% (active), respectively. Also, the inhibition is 46% in test [2] and 0% in test [3]. In addition, the result in test [5], in test [6], in test [7] and in test [8] was inactive.
Consider `Cc1noc(C)c1-c1cccc(CNCc2ccc(-c3ccc(-c4nc5ccccc5[nH]4)s3)cc2)c1`, for which the growth inhibition was 79% (active) in test [1] and 103% (active) in test [4]. Further, the results for the inhibition in test [2] and in test [3] were 41% and -6%, respectively. In addition, the result in test [5], in test [6], in test [7] and in test [8] was inactive.
Take `Cc1nc(N)nc(N)c1-c1ccc(Cl)cc1`: the results for the growth inhibition in test [1] and in test [4] were 0% and 96% (active), respectively. Further, the inhibition was 15% in test [2] and -4% in test [3]. Moreover, the outcome in test [5], in test [6], in test [7] and in test [8] was inactive.
`N#Cc1ccc2c(c1)CCN(CCC1CCC(NC(=O)c3ccc(-c4ccccn4)s3)CC1)CC2` (stereo not given): the growth inhibition was 9% in test [1] and 92% (active) in test [4]. Besides, the inhibition in test [2] is 16%; in test [3], 1%. Further, the result in test [5], in test [6], in test [7] and in test [8] was inactive.
For the compound `CC(NC(=O)c1ccc(O)c(-c2ccc(Cl)c(Cl)c2)c1)C(=O)NCCN1CCCCC1` (stereo not given), the growth inhibition in test [1] is 3%; in test [4] it was 97% (active). Moreover, the values for the inhibition in test [2] and in test [3] were -2% and 2%, respectively. Besides, the result in test [5], in test [6], in test [7] and in test [8] was inactive.
Regarding `CCOC(=O)c1ccc(N2CCCCC2)c(NC(=O)C(Cl)(Cl)Cl)c1`, the growth inhibition was 97% (active) in test [1] and 96% (active) in test [4]. The inhibition in test [2] was 11%; in test [3], 1%. Besides, the result in test [5], in test [6], in test [7] and in test [8] was inactive.
Consider `CCOc1ccc2ccccc2c1CNCCCCCCNCc1c(OCC)ccc2ccccc12`, for which the growth inhibition in test [1] was 89% (active); in test [4], 100% (active). The inhibition in test [2] is 100% (active); in test [3] it was -2%. The result in test [5], in test [6], in test [7] and in test [8] was inactive.
Regarding `Nc1nc(N)c2c(ccc3c2ccn3CCCC(F)(F)F)n1`, the growth inhibition is 34% in test [1] and 97% (active) in test [4]. For the same compound, the inhibition in test [2] is 66% (active); in test [3], 0%. For the same compound, the result in test [5], in test [6], in test [7] and in test [8] was inactive.
Regarding `O=C(/C=C/c1ccc(Cl)c(Cl)c1)NCCCCCN1CCC(NC(=O)NC2CCCCC2)CC1`, the results for the growth inhibition in test [1] and in test [4] were 44% and 96% (active), respectively. Besides, the inhibition in test [2] was 22%; in test [3] it was -1%. Further, the result in test [5], in test [6], in test [7] and in test [8] was inactive.
As to `Oc1ccccc1CNCc1ccc(-c2cnc(N3CCCC(c4ccccc4)C3)nc2)cc1` (stereo not given), the growth inhibition was 84% (active) in test [1] and 99% (active) in test [4]. Also, the results for the inhibition in test [2] and in test [3] were 6% and -4%, respectively. The result in test [5], in test [6], in test [7] and in test [8] was inactive.
Take `NCC(=O)NC12CC3CC(CC(C3)C1)C2`: the figures for the growth inhibition in test [1] and in test [4] were -4% and 87% (active), respectively. Also, the inhibition is 15% in test [2] and -2% in test [3]. In addition, the outcome in test [5], in test [6], in test [7] and in test [8] was inactive.
Take `Cc1nc(N)nc(N)c1OCc1ccc(Cl)c(Cl)c1`: the growth inhibition was 5% in test [1] and 97% (active) in test [4]. In addition, the inhibition was 14% in test [2] and -2% in test [3]. Also, the outcome in test [5], in test [6], in test [7] and in test [8] was inactive.
